Drawing on PubChem BioAssay (NCI), this text covers growth inhibition for 20 compounds.

A short description of assay [1]: NCI Yeast Anticancer Drug Screen. Data for the rad50 strain (AID 155).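 Further: 0% = growth of vehicle-only cultures of the same strain.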 Conditions: S. cerevisiae rad50 strain growth inhibition; at 50.0 µM; stronger effect = higher value. The gist of the method:
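Inhibition values express reduced yeast growth in compound-treated cultures relative to vehicle-treated controls.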

Assay [2] can be described thus: NCI Yeast Anticancer Drug Screen. Data for the mec2-1 strain (AID 157). Conditions: S. cerevisiae mec2-1 strain, at 50.0 µM, stronger effect = higher value. The method, boiled down: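 Test agents were screened against the mec2-1 yeast strain, with defined DNA repair or cell cycle alteration. Growth was scored as inhibition against vehicle-only controls.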
Assay [3] can be described thus: NCI Yeast Anticancer Drug Screen. Data for the sgs1 mgt1 strain (AID 161).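 Further: 0% = growth of cultures given vehicle only.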 Conditions: S. cerevisiae sgs1 mgt1 strain, at 50.0 µM, stronger effect = higher value. The method, boiled down: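 Read-out: growth inhibition vs vehicle controls. Cells: mutant yeast strain deficient in DNA damage repair.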
Assay [4] is described as follows: NCI Yeast Anticancer Drug Screen. Data for the cln2 rad14 strain (AID 165).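 Further: 0% = growth equal to vehicle treated cultures.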 To be noted: S. cerevisiae cln2 rad14 strain, at 50.0 µM, stronger effect = higher value. The method, boiled down: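 Growth of compound-exposed yeast (cln2 rad14 genotype) measured and expressed as inhibition relative to vehicle.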
The nature of assay [5]: NCI Yeast Anticancer Drug Screen. Data for the bub3 strain (AID 167). To be noted: S. cerevisiae bub3 mutant strain, at 50.0 µM, stronger effect = higher value. The gist of the method:
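Steps: expose the mutant yeast strain to compound; grow alongside vehicle-treated cultures; measure growth; express inhibition against the vehicle cultures.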

Assay [6] can be described thus: NCI Yeast Anticancer Drug Screen. Data for the mlh1 rad18 strain (AID 175). To be noted: S. cerevisiae mlh1 rad18 strain growth inhibition; at 50.0 µM; stronger effect = higher value. The gist of the method: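 In this whole-cell yeast screen, a strain with altered DNA damage repair is challenged with compound, and its growth is measured against matched vehicle-treated controls.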

The panel holds about 79,000 compounds, 15% with a hit somewhere; the sample as a whole holds those more often. Values without a mark were called inactive. The source made the active and inactive calls. No stated cut-off is given here; in the data, active means growth inhibition above about 70%; inactive means the rest.

Take `COP(=O)(Cc1ccc(/C=C/C#N)o1)OC`: the growth inhibition in assay [1] was -12.2%; in assay [2], -3.1%; in assay [3], -38.8%; in assay [4], -22.1%; in assay [5], 18.2%; in assay [6], -10.2%.

For the compound `O=S=NN(CC(Cl)c1ccccc1)CC(Cl)c1ccccc1` (stereo not given), the growth inhibition in assay [1] is 10.1%; in assay [2], -8.5%; in assay [3], 19.9%; in assay [4] it was -47.5%; in assay [5], 22.9%; in assay [6], 7.7%.

Regarding `CC1=CC(=O)CCC12CCOC2=O` (stereo not given), the growth inhibition in assay [1] was -54.1%; in assay [2] it was -20.1%; in assay [3], -21.3%; in assay [4], -40.6%; in assay [5] it was -13.2%; in assay [6], -7.55%.

For the compound `S=C(N=Nc1ccccc1)NNc1ccccc1.[Zn+2]`, the growth inhibition is 28.1% in assay [1]; -9.35% in assay [2]; 19.4% in assay [3]; 12.3% in assay [4]; 36% in assay [5]; 12.3% in assay [6].

As for `C=CCN1CN(c2ccccc2)C2(CCN(CCCC3(c4ccc(F)cc4)OCCO3)CC2)C1=O`, the growth inhibition was -18.1% in assay [1]; -7.55% in assay [2]; 1.4% in assay [3]; 0.4% in assay [4]; 0.7% in assay [5]; -13.8% in assay [6].

Regarding `N#CC(OC1OC(C(=O)O)C(O)C(O)C1O)c1ccccc1` (stereo not given), the growth inhibition in assay [1] was 17.2%; in assay [2] it was -14.5%; in assay [3], -5.3%; in assay [4], 3%; in assay [5], 0.6%; in assay [6], 2.25%.

Take `O=[N+]([O-])c1ccc2nc(-c3ccc(S(=O)(=O)F)cc3)cc(Cl)c2c1`: the growth inhibition is -19.1% in assay [1]; 16.9% in assay [2]; 4.45% in assay [3]; -12.4% in assay [4]; 13.3% in assay [5]; -9.9% in assay [6].

`COc1ccc2c(c1OC)C13CCN(C)C(C2)C12C=CC(=O)C3c1c(OC)ccc(OC)c12` (stereo not given): the growth inhibition is 37.4% in assay [1]; 6.95% in assay [2]; 24.2% in assay [3]; 18.8% in assay [4]; 4.2% in assay [5]; 27.2% in assay [6].

`S=C=Nc1cccc2ccccc12`: the growth inhibition is -13.7% in assay [1]; -11.8% in assay [2]; -10.1% in assay [3]; 17.5% in assay [4]; -6.45% in assay [5]; -6.1% in assay [6].

With `COc1ccc2[nH]cc(/C=C\[N+](=O)[O-])c2c1`, the growth inhibition in assay [1] is 6%; in assay [2], -10.1%; in assay [3] it was 32.4%; in assay [4], 2.2%; in assay [5] it was 7.65%; in assay [6], 13.8%.

Regarding `CC[C@@H](C)C(=O)O[C@H]1[C@H](O)[C@H]2[C@@H](CN3C[C@@H](C)CC[C@H]3[C@@]2(C)O)[C@@H]2C[C@]34O[C@]5(O)[C@@H](OC(=O)[C@@](C)(O)CC)CC[C@@]3(C)[C@@H]5[C@@H](OC(C)=O)[C@@H](OC(C)=O)[C@H]4[C@@]21O`, the growth inhibition is 11.8% in assay [1]; -15.3% in assay [2]; 0.75% in assay [3]; -4.3% in assay [4]; 8.75% in assay [5]; 7.35% in assay [6].

Turning to `[C-]#[O+].[C-]#[O+].[C-]#[O+].[W].c1ccc([PH+](CC[PH+](c2ccccc2)c2ccccc2)CC[PH+](c2ccccc2)c2ccccc2)cc1`, the growth inhibition was 0.6% in assay [1]; -18.7% in assay [2]; -1.8% in assay [3]; 3.45% in assay [4]; 3.85% in assay [5]; 2.6% in assay [6].

Take `O=Cc1ccccc1O.O=Cc1ccccc1O.[Cu]`: the growth inhibition is 86.2% (active) in assay [1]; 72.8% (active) in assay [2]; 88.9% (active) in assay [3]; 55.4% in assay [4]; 70.2% (active) in assay [5]; 92.6% (active) in assay [6].

With `COc1ccccc1P(=S)(c1ccccc1)c1ccccc1`, the growth inhibition is 31% in assay [1]; 24.3% in assay [2]; 17.6% in assay [3]; 38% in assay [4]; 27.2% in assay [5]; 24.2% in assay [6].

For `CC(C)=CC1C(C(=O)OCc2cc3c(cc2Cl)OCO3)C1(C)C` (stereo not given), the growth inhibition in assay [1] was 8.65%; in assay [2], 12.1%; in assay [3], -15.2%; in assay [4] it was -48.9%; in assay [5], 14.9%; in assay [6], -3.9%.

With `CC(=O)CC(C)=O`, the growth inhibition in assay [1] was -7.2%; in assay [2], 3.8%; in assay [3] it was -3%; in assay [4] it was -11.3%; in assay [5], 1.7%; in assay [6], 1.8%.

`c1cc(C[N+]23CN4CN(CN(C4)C2)C3)cs1`: the growth inhibition in assay [1] was -5.75%; in assay [2] it was 14.2%; in assay [3] it was 3.95%; in assay [4] it was -7.65%; in assay [5], 1.55%; in assay [6], -13.7%.

In the case of `S=P(Oc1cc(Cl)c(Cl)cc1Cl)(N1CCOCC1)N1CCOCC1`, the growth inhibition in assay [1] is 37.1%; in assay [2], 8.85%; in assay [3], 42%; in assay [4] it was 35%; in assay [5] it was 12.3%; in assay [6], 19.9%.

`C=CC1CN2CCC1CC2C(O)c1ccnc2ccccc12` (stereo not given) (tested in a mixture with another compound): the growth inhibition in assay [1] is -3.9%; in assay [2], -17.1%; in assay [3], -5.4%; in assay [4], -4.05%; in assay [5], -1.4%; in assay [6], 1.75%.

Turning to `O=C(Nc1ccc(N(CCCl)CCCl)cc1)c1ccc([N+](=O)[O-])cc1`, the growth inhibition was 20.1% in assay [1]; 0.75% in assay [2]; 3% in assay [3]; -23.6% in assay [4]; -1.05% in assay [5]; -2.6% in assay [6].
